Active and inactive are the calls of the source. The calls were made as follows: active = hit-call score of the fitted dose curve at least 0.9, where 1 is the maximum; inactive = score below 0.9.
Columns and labels:
[1] = target: Bile acid receptor (Homo sapiens) (UniProt Q96RI1); assay: ATG_IR1_CIS: Attagene CIS-FACTORIAL HepG2 Assay for human Nuclear Receptor Subfamily 1 Group H Member 4 (NR1H4), IR1 submotif (AID 2282946); details: IR1 reporter transcription, actives raise or lower the signal
Method in brief: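 Cells (human HepG2) carry transiently transfected cis-promoter reporter transcription units. Compounds are incubated 24 h, total RNA is reverse-transcribed and amplified, and labelled fragments are resolved by capillary electrophoresis. Curves use DMSO as baseline.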

[2] = ATG_GRE_CIS: Attagene CIS-FACTORIAL HepG2 Assay for human Glucocorticoid Response Elements (GRE) (AID 2282947); details: HepG2 GRE cis-reporter, Attagene multiplex mRNA; actives raise or lower the signal
Method in brief: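 Assay uses human hepatoma HepG2 cells transfected with cis-promoter reporter units, exposed 24 h. mRNA from reporters detected by RT-PCR plus capillary electrophoresis; DMSO serves as negative control and baseline.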

[3] = ATG_ISRE_CIS: Attagene CIS-FACTORIAL HepG2 Assay for human Interferon Regulatory Factor 1 (IRF1) binding to an Interferon-Stimulated Response Element (ISRE) (AID 2282948); details: HepG2 ISRE cis-reporter (Attagene), mRNA transcription readout; actives raise or lower the signal
Method in brief: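 Transfected HepG2 (multiple reporter transcription units, cis elements) dosed 24 h. RNA → oligo(dT) RT → PCR → 6-FAM primer extension → HpaI → CE. DMSO = negative control/baseline.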

[4] = ATG_M_32_CIS: Attagene CIS-FACTORIAL HepG2 Assay for M32 Transcription Factor (Internal Marker) (AID 2282949); details: HepG2 Attagene cis-factorial M32 reporter, mRNA; actives raise or lower the signal;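 also: background control marker of the multiplexed CIS panel rather than a real target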
Method in brief: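 Following 24 h chemical exposure of HepG2 cells transiently expressing cis-promoter reporter constructs, reporter transcript levels were determined by RT-PCR with fluorescent labelling and capillary electrophoresis, then fitted bidirectionally against DMSO.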

[5] = ATG_M_06_CIS: Attagene CIS-FACTORIAL HepG2 Assay for M06 Transcription Factor (Internal Marker) (AID 2282950); details: HepG2 Attagene CIS-FACTORIAL M06 internal marker reporter; actives raise or lower the signal
Method in brief: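 Internal background marker within multiplexed cis-reporter HepG2 system. Cells transiently transfected, dosed 24 h; reporter mRNA measured by RT-PCR, HpaI digestion and capillary electrophoresis. Bidirectional fit relative to DMSO.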

[6] = target: Hypoxia-inducible factor 1-alpha (Homo sapiens) (UniProt Q16665); assay: ATG_HIF1a_CIS: Attagene CIS-FACTORIAL HepG2 Assay for human Hypoxia Inducible Factor 1 (HIF1A) (AID 2282951); details: HepG2 Attagene cis-factorial HIF1a reporter transcription; actives raise or lower the signal
Method in brief: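 Measures endogenous transcription-factor activity through cis-regulated reporter mRNA in HepG2. Cells dosed 24 h; transcripts quantified by RT-PCR with 6-FAM-labelled products separated by capillary electrophoresis; DMSO serves as negative control.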

[7] = target: Hepatocyte nuclear factor 6 (Homo sapiens) (UniProt Q9UBC0); assay: ATG_HNF6_CIS: Attagene CIS-FACTORIAL HepG2 Assay for human Hepatocyte Nuclear Factor 6 (HNF6) (AID 2282952); details: HepG2 Attagene cis-factorial HNF6 reporter transcription; actives raise or lower the signal
Method in brief: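 HepG2, transient MRTU transfection (cis promoters); 24 h chemical exposure; total RNA → oligo(dT) RT → PCR → 6-FAM labelling → HpaI cut → CE; bidirectional fit vs DMSO.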

[8] = target: Heat shock factor protein 1 (Homo sapiens) (UniProt Q00613); assay: ATG_HSE_CIS: Attagene CIS-FACTORIAL HepG2 Assay for human Heat Shock Transcription Factor 1 (HSE) (AID 2282953); details: HepG2 HSE cis-reporter, Attagene RNA transcription; actives raise or lower the signal
Method in brief: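 HepG2 cells transfected with cis-promoter reporter units sensing endogenous transcription factor activity; reporter mRNA quantified 24 h post-dose by RT-PCR and capillary electrophoresis of 6-FAM-labelled products. Bidirectional fitting against DMSO.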

[9] = ATG_MRE_CIS: Attagene CIS-FACTORIAL HepG2 Assay for human Metal Responsive Element (MRE) (AID 2282954); details: HepG2 MRE cis-reporter transcription, Attagene multiplex; actives raise or lower the signal
Method in brief: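 After a 24 h chemical exposure, transiently transfected HepG2 cells yield RNA whose reporter sequences are amplified, FAM-labelled and sized by capillary electrophoresis. Curves are fitted bidirectionally relative to DMSO.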

[10] = ATG_PBREM_CIS: Attagene CIS-FACTORIAL HepG2 Assay for human Phenobarbital-responsive Enhancer Module (PBREM) (AID 2282955); details: HepG2 PBREM cis-reporter, Attagene multiplexed transcription; actives raise or lower the signal
Method in brief: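 Fluorescence of labelled reporter cDNA fragments, resolved by capillary electrophoresis, gives mRNA induction in transfected HepG2 cells treated for 24 h; DMSO serves as negative control and baseline.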

[11] = target: Paired box protein Pax-6 (Homo sapiens) (UniProt P26367); assay: ATG_Pax6_CIS: Attagene CIS-FACTORIAL HepG2 Assay for human Paired Box 6 (PAX6) (AID 2282956); details: HepG2 CIS-FACTORIAL PAX6 reporter transcription, RNA readout; actives raise or lower the signal
Method in brief: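 Transient MRTU transfection of HepG2 → compound exposure 24 h → TriZol RNA, oligo(dT) RT → PCR, 6-FAM primer extension, HpaI cut → capillary electrophoresis; activity fitted both directions against DMSO.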

[12] = ATG_PXRE_CIS: Attagene CIS-FACTORIAL HepG2 Assay for human Pregnane X Receptor Element (PXRE) (AID 2282957); details: HepG2 Attagene CIS-FACTORIAL PXRE reporter, mRNA; actives raise or lower the signal
Method in brief: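 Transfect HepG2 with MRTUs (cis promoter elements); dose chemical, incubate 24 h; isolate RNA, RT with oligo(dT), PCR, 6-FAM label, HpaI cut, CE. Gain/loss fit vs DMSO.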

[13] = ATG_PPRE_CIS: Attagene CIS-FACTORIAL HepG2 Assay for human Peroxisome Proliferator-activated Response Element (PPRE) (AID 2282958); details: HepG2 PPRE cis-element reporter, Attagene transcription factor profiling; actives raise or lower the signal
Method in brief: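 Cells are first transfected transiently with the multiplexed reporter library, then dosed for 24 h. Total RNA is reverse-transcribed, amplified, fluorescently end-labeled and HpaI-cut before capillary electrophoresis; activity is fitted bidirectionally against DMSO controls.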

[14] = ATG_RORE_CIS: Attagene CIS-FACTORIAL HepG2 Assay for human RAR-related Orphan Receptor Element (RORE) (AID 2282959); details: HepG2 Attagene cis-factorial RORE reporter, mRNA; actives raise or lower the signal
Method in brief: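 Cells were HepG2 carrying transfected cis-regulated reporter constructs, dosed for 24 hours. Total RNA was reverse-transcribed and reporter cDNA amplified, fluorescently labeled and sized by capillary electrophoresis. Activity was fitted bidirectionally relative to DMSO.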

[15] = ATG_Sox_CIS: Attagene CIS-FACTORIAL HepG2 Assay for human SRY-box transcription factor (SOX) (AID 2282960); details: HepG2 Attagene cis-factorial SOX reporter, mRNA; actives raise or lower the signal
Method in brief: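 Transient MRTU transfection of HepG2; 24 h compound incubation; TriZol RNA, oligo(dT) RT, PCR, 6-FAM primer extension, HpaI cut, CE. Bidirectional fit, DMSO = baseline.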

[16] = target: Transcription factor Sp1 (Homo sapiens) (UniProt P08047); assay: ATG_Sp1_CIS: Attagene CIS-FACTORIAL HepG2 Assay for human Specificity Protein 1 (Sp1) (AID 2282961); details: HepG2 Sp1 cis-reporter transcription, actives raise or lower the signal
Method in brief: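 Endogenous Sp1 activity was gauged in human liver HepG2 cells bearing transfected reporter units under a cis-regulating promoter. After 24 h dosing, reporter mRNA was quantified by RT-PCR with capillary electrophoresis, and activity fitted bidirectionally versus DMSO.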

[17] = ATG_SREBP_CIS: Attagene CIS-FACTORIAL HepG2 Assay for human Sterol Regulatory Element Binding (SREBP) (AID 2282962); details: HepG2 Attagene cis-factorial SREBP reporter, mRNA; actives raise or lower the signal
Method in brief: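 Transfected HepG2 (cis-regulated reporter library, endogenous TFs) → compound 24 h → total RNA → oligo(dT) RT → reporter-specific PCR → FAM primer extension, HpaI cut → CE fluorescence. Fit bidirectional vs DMSO.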

[18] = target: Signal transducer and activator of transcription 3 (Homo sapiens) (UniProt P40763); assay: ATG_STAT3_CIS: Attagene CIS-FACTORIAL HepG2 Assay for human Signal Transducer and Activator of Transcription 3 (STAT3) (AID 2282963); details: HepG2, Attagene cis-factorial STAT3 reporter transcription; actives raise or lower the signal
Method in brief: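 After a 24 h compound incubation, total RNA from MRTU-transfected HepG2 cells was converted to cDNA and reporter sequences PCR-amplified, labelled and profiled by capillary electrophoresis. Gain and loss of signal were referenced to DMSO.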

[19] = ATG_TA_CIS: Attagene CIS-FACTORIAL HepG2 Assay for human TA Basal Promoter (AID 2282964); details: HepG2 Attagene CIS-factorial TA basal promoter reporter; actives raise or lower the signal
Method in brief: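 HepG2 cells transiently transfected with multiple reporter units under cis promoter elements, reporting endogenous transcription factor activity; this endpoint tracks the TA basal promoter as background control. Reporter mRNA after 24 h dosing measured by RT-PCR/capillary electrophoresis; bidirectional fits versus DMSO.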

[20] = ATG_TCF_b_cat_CIS: Attagene CIS-FACTORIAL HepG2 Assay for human T-Cell-Factor with beta-catenin (TCF/b-cat) (AID 2282965); details: HepG2 TCF/beta-catenin cis-reporter transcription, actives raise or lower the signal
Method in brief: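 Endogenous transcription factor activity is captured through cis-promoter reporter constructs transiently introduced into human HepG2 liver cells. Induced reporter mRNA is measured after 24 h and fitted bidirectionally relative to DMSO.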

Measured: AC50

Bile acid receptor (Homo sapiens), sequence (Q96RI1 whole entry, looked up, the tested form may be a part): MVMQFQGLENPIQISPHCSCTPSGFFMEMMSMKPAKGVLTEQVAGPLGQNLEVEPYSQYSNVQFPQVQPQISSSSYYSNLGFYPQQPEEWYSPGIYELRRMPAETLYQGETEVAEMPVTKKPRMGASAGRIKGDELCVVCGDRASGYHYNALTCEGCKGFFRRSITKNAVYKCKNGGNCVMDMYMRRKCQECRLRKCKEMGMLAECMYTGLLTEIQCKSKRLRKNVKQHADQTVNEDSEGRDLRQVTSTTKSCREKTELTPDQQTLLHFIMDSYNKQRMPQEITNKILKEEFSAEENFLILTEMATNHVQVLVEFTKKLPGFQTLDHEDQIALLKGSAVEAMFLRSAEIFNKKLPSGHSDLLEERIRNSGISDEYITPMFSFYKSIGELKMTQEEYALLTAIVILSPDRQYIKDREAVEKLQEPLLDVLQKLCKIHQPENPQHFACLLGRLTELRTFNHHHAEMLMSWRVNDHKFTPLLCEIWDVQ
Transcription factor Sp1 (Homo sapiens), sequence (P08047 whole entry, looked up): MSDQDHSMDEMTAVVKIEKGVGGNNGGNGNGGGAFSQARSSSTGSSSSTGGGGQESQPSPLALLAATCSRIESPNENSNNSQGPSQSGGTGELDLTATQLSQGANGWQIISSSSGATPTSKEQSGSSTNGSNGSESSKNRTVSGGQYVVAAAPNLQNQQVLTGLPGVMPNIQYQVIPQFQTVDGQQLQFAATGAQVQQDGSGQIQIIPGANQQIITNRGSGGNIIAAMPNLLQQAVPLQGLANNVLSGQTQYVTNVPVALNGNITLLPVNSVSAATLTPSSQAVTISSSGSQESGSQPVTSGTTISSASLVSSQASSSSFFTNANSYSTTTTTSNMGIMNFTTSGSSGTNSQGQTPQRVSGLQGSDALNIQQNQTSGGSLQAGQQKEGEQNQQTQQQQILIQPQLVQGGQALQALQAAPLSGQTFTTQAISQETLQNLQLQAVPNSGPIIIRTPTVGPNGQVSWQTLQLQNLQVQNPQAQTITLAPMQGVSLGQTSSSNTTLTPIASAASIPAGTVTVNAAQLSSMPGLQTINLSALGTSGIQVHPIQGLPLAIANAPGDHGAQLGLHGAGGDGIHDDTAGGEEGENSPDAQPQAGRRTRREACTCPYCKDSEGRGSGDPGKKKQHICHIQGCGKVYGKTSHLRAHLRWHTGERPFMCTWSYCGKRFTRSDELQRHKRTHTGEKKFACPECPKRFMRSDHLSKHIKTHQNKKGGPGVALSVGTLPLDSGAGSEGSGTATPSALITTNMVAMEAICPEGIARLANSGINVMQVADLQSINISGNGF
Paired box protein Pax-6 (Homo sapiens), sequence (P26367 whole entry, looked up): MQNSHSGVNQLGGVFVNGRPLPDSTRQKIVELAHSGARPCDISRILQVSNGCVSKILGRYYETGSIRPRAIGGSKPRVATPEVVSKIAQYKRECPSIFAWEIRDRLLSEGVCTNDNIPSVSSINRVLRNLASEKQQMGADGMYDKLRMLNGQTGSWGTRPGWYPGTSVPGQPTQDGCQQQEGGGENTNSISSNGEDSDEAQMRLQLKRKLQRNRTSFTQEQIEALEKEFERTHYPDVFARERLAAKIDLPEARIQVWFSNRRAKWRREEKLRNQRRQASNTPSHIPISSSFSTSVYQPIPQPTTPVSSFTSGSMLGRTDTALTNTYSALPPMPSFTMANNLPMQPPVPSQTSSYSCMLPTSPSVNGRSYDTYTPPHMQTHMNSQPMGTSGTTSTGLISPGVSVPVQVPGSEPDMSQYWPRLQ
Heat shock factor protein 1 (Homo sapiens), sequence (Q00613 whole entry, looked up): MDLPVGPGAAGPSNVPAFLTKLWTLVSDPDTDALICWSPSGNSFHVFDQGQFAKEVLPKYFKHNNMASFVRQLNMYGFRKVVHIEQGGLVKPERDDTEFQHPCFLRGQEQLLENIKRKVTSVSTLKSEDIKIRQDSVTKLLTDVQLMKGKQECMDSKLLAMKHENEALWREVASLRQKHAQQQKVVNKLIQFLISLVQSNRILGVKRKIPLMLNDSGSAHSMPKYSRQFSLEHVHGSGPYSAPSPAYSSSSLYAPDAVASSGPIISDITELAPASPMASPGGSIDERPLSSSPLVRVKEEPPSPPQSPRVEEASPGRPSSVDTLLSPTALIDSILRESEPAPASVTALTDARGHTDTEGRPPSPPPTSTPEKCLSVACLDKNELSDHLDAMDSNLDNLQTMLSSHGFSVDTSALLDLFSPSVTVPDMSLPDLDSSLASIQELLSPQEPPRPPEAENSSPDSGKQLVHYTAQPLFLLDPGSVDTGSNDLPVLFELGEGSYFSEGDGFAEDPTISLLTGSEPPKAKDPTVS
Signal transducer and activator of transcription 3 (Homo sapiens), sequence (P40763 whole entry, looked up): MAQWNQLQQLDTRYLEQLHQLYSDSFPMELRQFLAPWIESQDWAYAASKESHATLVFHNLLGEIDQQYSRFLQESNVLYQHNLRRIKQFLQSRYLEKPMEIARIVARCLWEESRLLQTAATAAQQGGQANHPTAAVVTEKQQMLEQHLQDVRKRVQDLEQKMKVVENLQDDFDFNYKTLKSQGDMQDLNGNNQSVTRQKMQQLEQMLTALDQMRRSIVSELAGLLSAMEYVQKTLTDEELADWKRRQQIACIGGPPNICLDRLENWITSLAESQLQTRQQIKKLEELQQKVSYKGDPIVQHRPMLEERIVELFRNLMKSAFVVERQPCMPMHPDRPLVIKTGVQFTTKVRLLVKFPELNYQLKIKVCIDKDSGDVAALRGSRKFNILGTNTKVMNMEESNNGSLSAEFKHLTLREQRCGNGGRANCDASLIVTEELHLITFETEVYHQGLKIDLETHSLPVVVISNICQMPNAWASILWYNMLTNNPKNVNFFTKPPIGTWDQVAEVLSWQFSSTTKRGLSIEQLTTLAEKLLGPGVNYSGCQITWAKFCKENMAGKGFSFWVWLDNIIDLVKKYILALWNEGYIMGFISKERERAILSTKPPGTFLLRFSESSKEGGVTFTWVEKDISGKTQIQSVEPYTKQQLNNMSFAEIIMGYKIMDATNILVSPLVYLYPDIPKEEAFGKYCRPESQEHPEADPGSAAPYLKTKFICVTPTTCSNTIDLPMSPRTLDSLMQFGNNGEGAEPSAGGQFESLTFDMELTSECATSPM
Hypoxia-inducible factor 1-alpha (Homo sapiens), sequence (Q16665 whole entry, looked up): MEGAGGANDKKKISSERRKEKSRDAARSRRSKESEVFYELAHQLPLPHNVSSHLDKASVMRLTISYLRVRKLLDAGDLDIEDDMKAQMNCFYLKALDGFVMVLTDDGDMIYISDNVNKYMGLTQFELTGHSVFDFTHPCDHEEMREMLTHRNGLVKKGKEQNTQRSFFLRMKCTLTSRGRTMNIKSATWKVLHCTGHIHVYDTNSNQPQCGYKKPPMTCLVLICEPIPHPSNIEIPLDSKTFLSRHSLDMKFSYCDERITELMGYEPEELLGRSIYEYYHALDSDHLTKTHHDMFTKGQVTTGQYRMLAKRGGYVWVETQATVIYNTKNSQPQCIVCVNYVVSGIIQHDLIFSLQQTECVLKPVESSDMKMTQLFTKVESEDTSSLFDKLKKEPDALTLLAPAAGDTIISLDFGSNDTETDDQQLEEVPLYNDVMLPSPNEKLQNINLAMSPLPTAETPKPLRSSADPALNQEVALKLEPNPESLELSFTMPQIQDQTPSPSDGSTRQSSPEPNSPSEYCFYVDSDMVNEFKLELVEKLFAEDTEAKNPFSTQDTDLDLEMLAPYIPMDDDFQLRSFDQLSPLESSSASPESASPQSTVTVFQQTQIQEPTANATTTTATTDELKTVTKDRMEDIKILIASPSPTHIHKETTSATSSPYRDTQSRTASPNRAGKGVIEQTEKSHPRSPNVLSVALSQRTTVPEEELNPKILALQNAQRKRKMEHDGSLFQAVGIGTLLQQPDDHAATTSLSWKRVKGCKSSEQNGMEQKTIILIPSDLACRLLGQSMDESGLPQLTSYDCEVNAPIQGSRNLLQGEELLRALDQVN
Hepatocyte nuclear factor 6 (Homo sapiens), sequence (Q9UBC0 whole entry, looked up): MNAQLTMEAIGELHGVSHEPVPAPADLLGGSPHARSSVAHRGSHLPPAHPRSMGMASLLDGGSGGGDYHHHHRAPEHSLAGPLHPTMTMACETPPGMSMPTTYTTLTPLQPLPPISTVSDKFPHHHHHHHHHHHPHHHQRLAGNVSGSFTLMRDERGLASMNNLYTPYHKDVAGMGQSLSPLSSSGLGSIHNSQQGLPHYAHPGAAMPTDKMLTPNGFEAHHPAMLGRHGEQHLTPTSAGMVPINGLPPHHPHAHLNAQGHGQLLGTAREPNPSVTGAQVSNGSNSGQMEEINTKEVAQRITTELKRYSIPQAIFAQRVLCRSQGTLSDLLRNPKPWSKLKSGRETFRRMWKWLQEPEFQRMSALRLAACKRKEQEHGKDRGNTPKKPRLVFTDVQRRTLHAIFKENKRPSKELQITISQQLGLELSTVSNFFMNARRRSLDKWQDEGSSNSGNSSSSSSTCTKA

CCCC(C)C=O (stereo not drawn)
inactive: all assays above

Cc1c(Cl)c(=O)oc2cc(O)ccc12
active: [12] 70.3 µM | [16] 26.8 µM | [17] 120 µM
not listed: [10]
inactive: all other assays above

CC1=CCC2C(C1)C2(C)C (stereo not drawn)
active: [12] 6.95 µM
not listed: [18]
inactive: all other assays above

CC1CCC(C(C)(C)O)CC1 (stereo not drawn)
not listed: [14]
inactive: all other assays above

CC1CCC2CC1C2(C)C (stereo not drawn)
not listed: [13]
inactive: all other assays above

CSc1nnc(C(C)(C)C)c(=O)[nH]1
not listed: [15] | [18]
inactive: all other assays above

Cc1cccc(C)c1C
not listed: [18]
inactive: all other assays above

From PubChem BioAssay (EPA / NIEHS)
